KCNQ2 block – blocks the rat KCNQ2 potassium channel; CHO-K1 KCNQ2, FluxOR thallium flux, 20 min; hits give low values; B-score at 10 µM; actives 1.1% (n = 310,000);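 active means fluorescence ratio B-score at most minus 3 library SDs, with starting brightness B-score within 2 library SDs, cut at about -5.5 in these data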
KCNQ2 pot – potentiators of rat KCNQ2 potassium channel; CHO-K1 KCNQ2, FluxOR thallium flux fluorescence; hits give high values; actives 0.54% (n = 310,000); B-score at 10 µM; AID 2239; O88943;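 active means fluorescence ratio B-score at least 3 SD of library B-scores, with initial fluorescence B-score within 3 of them, cut at about 5.3 in these data; same plate scores as AID 2156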;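 further: B-score of peak minus minimum over baseline fluorescence ratio after K+ and Tl+ stimulus; positive B-score means potentiation of KCNQ2 with more thallium influx and brighter signal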
Kir21 confirm – confirmation of mouse Kir2.1 potassium channel inhibitors; shares compounds with KCNQ2 pot; Kir2.1-expressing cells, FluxOR thallium flux fluorescence; hits give low values; Tl flux remaining, % of negative control (hits give low values), % at 10 µM; actives 41% (n = 2,300); AID 2032;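 active means Primary-screen hit whose thallium flux fell at least 3 control SD below untreated wells in both duplicates, with normal baseline fluorescence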;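 further: 0% = blank wells without stimulus and 100% = stimulated no-compound controls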
Target sequence (P35561 whole entry, looked up): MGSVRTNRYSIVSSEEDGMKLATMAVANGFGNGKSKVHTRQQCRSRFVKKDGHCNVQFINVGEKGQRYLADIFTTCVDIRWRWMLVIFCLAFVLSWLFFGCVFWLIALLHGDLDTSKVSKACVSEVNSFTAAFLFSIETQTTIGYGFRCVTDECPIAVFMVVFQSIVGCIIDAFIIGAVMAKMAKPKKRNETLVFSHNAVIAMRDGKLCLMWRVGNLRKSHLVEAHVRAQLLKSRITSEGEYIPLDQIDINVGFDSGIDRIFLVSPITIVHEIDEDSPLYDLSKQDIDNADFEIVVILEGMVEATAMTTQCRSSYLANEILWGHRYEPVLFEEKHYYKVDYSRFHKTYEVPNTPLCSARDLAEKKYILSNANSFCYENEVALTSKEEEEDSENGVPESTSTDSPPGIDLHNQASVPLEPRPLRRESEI
HEK293 Tl flux – alters thallium flux in parental HEK293 cells, Kir2.1 counter-screen; FluxOR signal as % of negative control (100 = no effect), % at 10 µM; FluxOR thallium flux fluorescence; 0% = unstimulated blank wells; actives 19% (n = 2,300); shares compounds with KCNQ2 pot;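 active means dye signal at least 3 control SD above or below untreated wells in both duplicates, raw fluorescence within 3, either direction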;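 further: percent is based on the flux ratio of peak minus minimum fluorescence over baseline F0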
CHO-K1 Tl ctr – alters thallium flux in parental CHO-K1 cells, KCNQ2 counter-screen. actives 43% (n = 1,200). AID 2282. shares compounds with KCNQ2 pot. activity increase over 3SD of controls, % at 10 µM. FluxOR thallium flux fluorescence; zero = vehicle mean+3SD, 100% = vehicle-minus-blank window;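 active means signal rise of at least 3 SD above the untreated control mean, in both duplicate wells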;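 further: counter screen of KCNQ2 potentiator hits so any rise reflects channel-independent effects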
KCNQ1 sel pot – human KCNQ1 counter-target activity of KCNQ2 potentiators; AID 2283; actives 28% (n = 1,200); activation over 3SD threshold, % at 10 µM; shares compounds with KCNQ2 pot; CHO KCNQ1 stable, FluxOR thallium flux fluorescence; beyond 3SD, as % of vehicle-control signal;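 active means fluorescence ratio rise of at least 3 SD of vehicle wells above their mean, in both replicate wells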;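 further: 0% = vehicle mean plus 3 SD and 100% = vehicle minus unstimulated blank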
KCNQ2 pot confirm – rat KCNQ2 channel potentiator confirmation | CHO-KCNQ2 cells, FluxOR thallium flux fluorescence | potentiation, less the hit threshold, % at 10 µM | shares compounds with KCNQ2 pot | actives 68% (n = 1,200);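 active means fluorescence ratio rising 3 SD or more over the vehicle control mean in both replicates, plus primary screen hit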;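 further: peak minus minimum thallium fluorescence divided by baseline after K/Tl stimulus; 0% = vehicle mean plus 3 SD and 100% = vehicle minus unstimulated blank difference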
Kir21 spec – mouse Kir2.1 off-target activity of KCNQ2 potentiators; AID 2345; shares compounds with KCNQ2 pot; activity over 3SD threshold, % at 10 µM; HEK293 Kir2.1, FluxOR thallium flux fluorescence; actives 2% (n = 1,200);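 active means fluorescence ratio rise of at least 3 SD above the vehicle-control mean, seen in both replicates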;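 further: 0% = vehicle mean plus 3 SD and 100% = vehicle minus no-stimulus blank window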
KCNQ2 W236L pot – potentiates the retigabine-insensitive rat KCNQ2 W236L mutant channel; shares compounds with KCNQ2 pot; CHO KCNQ2-W236L, automated patch clamp current; current increase over 3SD of negative controls (%), hits give high values, % at 25 µM; actives 10% (n = 940); AID 2558;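 active means current increase at least 3 SD of the untreated controls above them in both duplicate recordings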
The depositor's hits bear a star; i = inactive; . = not tested or not shown. Sampled rows, rich in hits. Any-hit rate of the full collection: about 1.6%.

SMILES	KCNQ2 block	KCNQ2 pot	Kir21 confirm	HEK293 Tl flux	others
CC(OC(=O)CNC(=O)c1ccc(Cl)c(Cl)c1)C(=O)N1CCOCC1 (stereo unspecified)	i	0.8	.	.
O=[N+]([O-])c1ccc(-c2csc(N3CCc4ccccc4C3)n2)cc1	i	.	.	.
CCN(CC)CCNC(=O)c1cc2c(-c3ccc(Cl)cc3)nn(C)c2s1	i	.	.	.
Cc1ccc(C(=O)Nc2nc(C(C)(C)C)cs2)s1	i	6.64*	i	i	CHO-K1 Tl ctr=18.3*;KCNQ1 sel pot=-4.7;KCNQ2 pot confirm=-0.3;Kir21 spec=-17.8;KCNQ2 W236L pot=i
O=C(Cc1c(Cl)cccc1Cl)N/N=C/c1cccnc1	i	.	.	.
Cc1[nH]c(C)c(S(=O)(=O)NCCc2ccc(S(N)(=O)=O)cc2)c1C(=O)N1CCCC1	i	1.12	.	.
COc1ccc(Nc2nc(N3CCCCC3)nc3ccccc23)c(OC)c1	i	.	i	i
C=CCn1c(SC/C=C/c2ccccc2)nnc1-c1sc(N)nc1C	i	.	60.0%*	i
CCOC(=O)C1CCN(C(=O)C2CCN(c3ncnc4c3nc3n4CCCCC3)CC2)CC1	i	1.18	.	.
O=C(NC(=S)NNC(=O)c1cccs1)c1ccccc1	i	.	.	.
CC(=O)Nc1ccc(NC(=O)C(C)OC(=O)CCCOc2ccc(Cl)c(C)c2)cc1 (stereo unspecified)	i	.	.	.
O=C1CC(=O)N(CCNc2ncc(C(F)(F)F)cc2Cl)C(=O)N1	i	1.69	.	.
COc1ccc(-c2cc(C(=O)N3CCCC3)c3ccccc3n2)cc1OC	i	0.4	.	.
CC(C)NCC(O)Cn1c2c(c3ccccc31)CCc1c-2cnn1-c1ccccc1 (stereo unspecified)	i	.	54.0%*	i
COc1ccccc1CNC(=O)CSCc1cnn(-c2ccccc2)c1-n1cccc1	i	.	i	i
CCN(c1ccccc1)S(=O)(=O)c1cccc(C(=O)NCC(c2cccs2)N2CCOCC2)c1 (stereo unspecified)	i	.	.	.
Cc1ccc(-c2nc3ccccn3c2NCc2ccc3c(c2)OCO3)cc1	i	.	75.5%*	i
O=C(N/N=C1/C(=O)c2cccc3cccc1c23)c1ccc(Cl)cc1	i	10.1*	i	213.0%*	CHO-K1 Tl ctr=46.0*;KCNQ1 sel pot=37.4*;KCNQ2 pot confirm=14.5*;Kir21 spec=-28.0;KCNQ2 W236L pot=i
CCCCCOc1ccc(Br)cc1CSC(=N)N	i	.	i	i
COc1ccc(/C(C)=N/Nc2ccc(C(=O)O)cc2)c(OC)c1	i	.	.	.
NC(=O)SCC(=O)Nc1cccc(Cl)c1	i	7.69*	i	i	CHO-K1 Tl ctr=16.3*;KCNQ1 sel pot=-5.6;KCNQ2 pot confirm=12.4*;Kir21 spec=-43.8;KCNQ2 W236L pot=i
CC(C(=O)Nc1ccccc1)C(=O)Nc1ccccc1	i	0.59	.	.
CCOC(=O)COc1nc2c(c(-c3ccco3)c1C#N)CCc1ccccc1-2	i	10.3*	i	i	CHO-K1 Tl ctr=48.2*;KCNQ1 sel pot=84.0*;KCNQ2 pot confirm=-11.0;Kir21 spec=-27.9;KCNQ2 W236L pot=i
COc1ccc(CCN(Cc2cc3ccc(C)cc3n3nnnc23)C(C)=O)cc1OC	i	0.38	.	.
Cc1onc(-c2c(F)cccc2Cl)c1C(=O)OCC(=O)c1c[nH]c2ccccc12	i	6.42*	i	i	CHO-K1 Tl ctr=-4.6;KCNQ1 sel pot=-9.6;KCNQ2 pot confirm=-1.3;Kir21 spec=-20.9
C[C@@H]1C=C(C(=O)N2CCN(Cc3ccccc3)CC2)O[C@H](OCc2ccc(CO)cc2)C1	i	.	.	.
NC(=O)C1CCN(C(=O)c2cc3c(s2)CCCC3)CC1	i	.	i	i
C=C(C)Cn1c(SCC#N)nc2ccccc2c1=O	i	0.48	.	.
O=S(=O)(N1CCCCC1)N1CCN(CC(O)COc2ccc3cc(Br)ccc3c2)CC1 (stereo unspecified)	i	1.15	.	.
O=c1c2ccccc2c(C=NCCCN2CCOCC2)c(O)n1Cc1ccccc1	i	.	64.5%*	i
